“And” between values parts separate entries of the source, which are not always exact repeats. Identical values can stand only once. Results filed as inconclusive are left out. Where a call stands in place of a potency, no number is given. Some structures have more than one record in an assay (separate samples or runs), and their calls can disagree. The source made the active and inactive calls. Calls come from the whole dose curve; as a rule, active = well fitted activation curve with a large enough effect in the repeat runs; inconclusive = weak or mixed curves; inactive = no such curve, though single readings can be large or run the other way. Residues, ends and D or L forms follow the SMILES beside them.

Chain of Nuclear receptor subfamily 1 group I member 2 (Rattus norvegicus) (Q9R1A7 whole entry, looked up): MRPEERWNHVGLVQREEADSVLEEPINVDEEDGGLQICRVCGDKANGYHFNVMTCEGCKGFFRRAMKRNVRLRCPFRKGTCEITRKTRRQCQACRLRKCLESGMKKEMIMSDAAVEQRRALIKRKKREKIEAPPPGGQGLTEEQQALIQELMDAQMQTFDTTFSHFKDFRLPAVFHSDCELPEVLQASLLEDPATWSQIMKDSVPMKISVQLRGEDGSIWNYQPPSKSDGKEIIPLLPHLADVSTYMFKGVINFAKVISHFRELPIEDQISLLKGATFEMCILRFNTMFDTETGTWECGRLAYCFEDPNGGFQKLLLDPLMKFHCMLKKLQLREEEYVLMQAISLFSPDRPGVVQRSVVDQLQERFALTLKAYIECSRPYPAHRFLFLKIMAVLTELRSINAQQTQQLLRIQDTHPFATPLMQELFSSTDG

The target of the first assay is Nuclear receptor subfamily 1 group I member 2 (Homo sapiens) (UniProt O75469). The assay can be described thus: Human pregnane X receptor (PXR) small molecule agonists, qHTS assay (AID 1346982). Note: nearly all actives have a fitted effect of over 35% in size. Note: potency is the fitted concentration of half-maximal effect. Conditions: PXR-Luc HepG2, CYP3A4 luciferase reporter, 24 h; series mostly up to 92.4 µM. The gist of the method: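 Tox21 qHTS; PXR-Luc HepG2; compounds pinned from DMSO; 24 hr, 37 C; ONE-Glo luciferase detection, 30 min room temperature.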
Chain of Nuclear receptor subfamily 1 group I member 2 (Homo sapiens) (O75469 whole entry, looked up): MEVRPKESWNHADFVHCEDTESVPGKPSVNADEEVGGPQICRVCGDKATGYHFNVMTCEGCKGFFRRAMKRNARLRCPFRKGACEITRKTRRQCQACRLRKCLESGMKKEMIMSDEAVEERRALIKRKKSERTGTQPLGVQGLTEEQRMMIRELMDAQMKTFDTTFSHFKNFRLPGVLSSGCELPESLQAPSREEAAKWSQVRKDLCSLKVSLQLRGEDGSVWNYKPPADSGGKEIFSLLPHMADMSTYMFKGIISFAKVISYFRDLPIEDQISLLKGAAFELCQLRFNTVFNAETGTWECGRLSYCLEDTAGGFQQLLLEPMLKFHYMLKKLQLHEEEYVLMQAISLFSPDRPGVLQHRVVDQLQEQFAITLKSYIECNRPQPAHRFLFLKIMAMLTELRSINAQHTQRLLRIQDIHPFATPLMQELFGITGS
On the technique in general: Quantitative high-throughput screening tests each substance at several concentrations.
As for `NC(N)=O`, the Potency is 9.16 µM (active) and inactive.
In the case of `O=C(c1ccccc1)C(O)c1ccccc1` (centres undefined), the Potency entry is “inactive”.
Still for that read-out and setting: with `CCCCOC(=O)CC(CC(=O)OCCCC)(OC(C)=O)C(=O)OCCCC` the figure was 6.68 µM (active) and 12.3 µM (active) and 13.7 µM (active); with `O=C(O)CCCCC(=O)O`, “inactive”.
For `CCCC(O)C(CC)CO` (centres undefined), the Potency result was “inactive”.
As for `COC(=O)[C@H](Cc1ccccc1)NC(=O)[C@@H](N)CC(=O)O` (H-Asp-Phe-OMe), the Potency result was “inactive”.
Same read-out and setting: with `CCOc1ccc(NC(=O)CC(C)O)cc1` (centres undefined) the entry was “inactive”.
With `O=c1ccc2ccccc2o1`, the Potency entry was “inactive”.
Still for that read-out and setting: as for `CC(O)C(=O)O` (centres undefined), the entry is “inactive”.
Same read-out and setting: as for `CC(O)CN(CCN(CC(C)O)CC(C)O)CC(C)O` (centres undefined), the entry is “inactive”; as for `C[C@]12C=CC(=O)C=C1CC[C@@H]1[C@@H]2[C@@H](O)C[C@@]2(C)[C@H]1CC[C@]2(O)C(=O)CO`, “inactive”; as for `CC(C)(Oc1ccc(C2CC2(Cl)Cl)cc1)C(=O)O` (centres undefined), “inactive”.
The same measure, in the same setting: with `Oc1ccc(/C=C/c2cc(O)cc(O)c2)cc1` the figure was 61.7 µM (active) and 30.6 µM (active) and 29.8 µM (active); with `O=c1cc[nH]c(=S)[nH]1`, 61.5 µM (active) and inactive; with `c1ccc2[nH]ccc2c1`, “inactive”.
Regarding `Cc1cc(=O)[nH]c(=S)[nH]1`, the Potency result was “inactive”.
As to `O=C(O)CCC(=O)O`, the Potency entry is “inactive”.
As to `CC(O)CO` (centres undefined), the Potency result was “inactive”.
Take `O=C1CN(/N=C/c2ccc([N+](=O)[O-])o2)C(=O)N1`: the Potency result is “inactive”.
As to `O=C(O)c1cc(N=Nc2ccc(S(=O)(=O)Nc3ccccn3)cc2)ccc1O`, the Potency entry is “inactive”.
On the same count and under the same terms, as for `O=C(O)C(=O)O`, the entry is “inactive”; as for `Cc1cn([C@H]2C[C@H](N=[N+]=[N-])[C@@H](CO)O2)c(=O)[nH]c1=O`, “inactive”.
On the same count and under the same terms, with `CC1(C)[C@@H]2CC[C@@]1(C)C(=O)C2` the entry was “inactive”; with `Nc1ccc(C(=O)O)cc1`, “inactive”.
Still for that read-out and setting: with `CC(=O)OCC(COC(C)=O)OC(C)=O` the entry was “inactive and 4.33 µM (active)”; with `Cc1ccccc1C(OCCN(C)C)c1ccccc1` (centres undefined), “inactive and 9.69 µM (active)”.
As to `C/C=C/c1ccc(OC)cc1`, the Potency entry is “inactive”.
`CC(C)[C@@H]1CC[C@@H](C)C[C@H]1O`: the Potency was 31 µM (active) and inactive.
As to `CCCC(CCC)C(=O)O`, the Potency entry was “inactive”.
In the case of `NNC(=O)c1ccncc1`, the Potency result was “inactive”.
As for `CCCCCCCCCCCCCCCC(=O)O`, the Potency result is “inactive”.
As to `CCCCC(CC)COC(=O)/C=C/c1ccc(OC)cc1` (centres undefined), the Potency entry was “inactive”.
For the molecule `NC(=O)c1ccccc1O`, the Potency result was “inactive”.

In another assay the target is Nuclear receptor subfamily 1 group I member 2 (Rattus norvegicus) (UniProt Q9R1A7). The assay can be described thus: Rat pregnane X receptor (rPXR) activation by small molecules, qHTS assay (AID 1346983). Note: nearly all actives have a fitted effect of over 20% in size. Conditions: rPXR luciferase reporter cells, One-Glo luminescence, 24 h; stronger effect = higher value. The essentials:
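Cell-based rPXR luciferase reporter assay, 2,000 cells per well, rested 5hr at 37 C before compound addition in DMSO, then 24 hr at 37 C. One-Glo reagent was added and luminescence read after 30 min at room temperature.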
Consider `NC(N)=O`, for which the max activation was -2.71% (inactive).
With `O=C(c1ccccc1)C(O)c1ccccc1` (centres undefined), the max activation is -4.09% (inactive).
The same measure, in the same setting: with `CCCCOC(=O)CC(CC(=O)OCCCC)(OC(C)=O)C(=O)OCCCC` the figure was 0.822% (inactive); with `O=C(O)CCCCC(=O)O`, -1.24% (inactive).
Regarding `CCCC(O)C(CC)CO` (centres undefined), the max activation is -6.82% (inactive).
With `COC(=O)[C@H](Cc1ccccc1)NC(=O)[C@@H](N)CC(=O)O` (H-Asp-Phe-OMe), the max activation is -3.24% (inactive) and -1.16% (inactive).
Consider `CCOc1ccc(NC(=O)CC(C)O)cc1` (centres undefined), for which the max activation was 0.554% (inactive).
For `CC(O)C(=O)O` (centres undefined), the max activation is -1.38% (inactive).
Take `CC(O)CN(CCN(CC(C)O)CC(C)O)CC(C)O` (centres undefined): the max activation was -4.71% (inactive).
Same read-out and setting: as for `CC(C)(Oc1ccc(C2CC2(Cl)Cl)cc1)C(=O)O` (centres undefined), the figure is -3.49% (inactive).
On to `Oc1ccc(/C=C/c2cc(O)cc(O)c2)cc1`, for which the max activation is -1.25% (inactive).
Consider `O=c1cc[nH]c(=S)[nH]1`, for which the max activation is -8.7% (inactive).
As for `c1ccc2[nH]ccc2c1`, the max activation was -4.01% (inactive).
Same read-out and setting: as for `Cc1cc(=O)[nH]c(=S)[nH]1`, the figure is -8.17% (inactive); as for `O=C(O)CCC(=O)O`, -3.42% (inactive).
Take `CC(O)CO` (centres undefined): the max activation is 1.42% (inactive).
On the same count and under the same terms, with `O=C1CN(/N=C/c2ccc([N+](=O)[O-])o2)C(=O)N1` the figure was -5.45% (inactive); with `O=C(O)c1cc(N=Nc2ccc(S(=O)(=O)Nc3ccccn3)cc2)ccc1O`, -4.4% (inactive).
Regarding `Cc1cn([C@H]2C[C@H](N=[N+]=[N-])[C@@H](CO)O2)c(=O)[nH]c1=O`, the max activation was -3.59% (inactive).
As to `CC1(C)[C@@H]2CC[C@@]1(C)C(=O)C2`, the max activation is -1.13% (inactive).
On to `Nc1ccc(C(=O)O)cc1`, for which the max activation is -4.61% (inactive).
On the same count and under the same terms, with `CC(=O)OCC(COC(C)=O)OC(C)=O` the figure was 3.67% (inactive); with `Cc1ccccc1C(OCCN(C)C)c1ccccc1` (centres undefined), -0.826% (inactive).
As to `C/C=C/c1ccc(OC)cc1`, the max activation was -1.43% (inactive).
`CC(C)[C@@H]1CC[C@@H](C)C[C@H]1O`: the max activation was -1.21% (inactive).
Turning to `CCCC(CCC)C(=O)O`, the max activation was 6.66% (inactive).
For `NC(=O)c1ccccc1O`, the max activation is -6.5% (inactive).

Another assay has as its target Nuclear receptor subfamily 1 group I member 2 (Homo sapiens) (UniProt O75469). The assay can be described thus: CYP3A4 induction through human pregnane X receptor (PXR) by small molecules, qHTS assay (AID 1346984). Note: nearly all actives have a fitted effect of over 40% in size. Conditions: DPX-2 HepG2 PXR, CYP3A4-luciferin luminescence, 24 h; series mostly up to 46.1 µM. The gist of the method: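 Cells (DPX-2; HepG2 with PXR element plus CYP3A4-promoter luciferase) settled 5hr, then were treated 24hr at 37C. A 3hr, 3uM-final Luciferin-IPA step preceded luminescence measurement with One-Glo.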
For the molecule `NC(N)=O`, the call was inactive.
As to `O=C(c1ccccc1)C(O)c1ccccc1` (centres undefined), the result was inactive.
`O=C(O)CCCCC(=O)O`: the call was inactive.
Turning to `CCCC(O)C(CC)CO` (centres undefined), the call was inactive.
In the case of `COC(=O)[C@H](Cc1ccccc1)NC(=O)[C@@H](N)CC(=O)O` (H-Asp-Phe-OMe), the molecule was classed as inactive.
Take `CCOc1ccc(NC(=O)CC(C)O)cc1` (centres undefined): the result was inactive.
On the same count and under the same terms, as for `O=c1ccc2ccccc2o1`, the entry is “inactive”; as for `CC(O)C(=O)O` (centres undefined), “inactive”; as for `CC(O)CN(CCN(CC(C)O)CC(C)O)CC(C)O` (centres undefined), “inactive”.
Still for that read-out and setting: as for `CC(C)(Oc1ccc(C2CC2(Cl)Cl)cc1)C(=O)O` (centres undefined), the entry is “inactive”; as for `Oc1ccc(/C=C/c2cc(O)cc(O)c2)cc1`, “inactive”.
As for `O=c1cc[nH]c(=S)[nH]1`, the call was inactive.
For `c1ccc2[nH]ccc2c1`, the molecule was classed as inactive.
Take `Cc1cc(=O)[nH]c(=S)[nH]1`: the result was inactive.
For `O=C(O)CCC(=O)O`, the outcome was inactive.
Take `CC(O)CO` (centres undefined): the call was inactive.
Turning to `O=C1CN(/N=C/c2ccc([N+](=O)[O-])o2)C(=O)N1`, the outcome was inactive.
In the case of `O=C(O)c1cc(N=Nc2ccc(S(=O)(=O)Nc3ccccn3)cc2)ccc1O`, the molecule was classed as inactive.
As to `Cc1cn([C@H]2C[C@H](N=[N+]=[N-])[C@@H](CO)O2)c(=O)[nH]c1=O`, the molecule was classed as inactive.
For the molecule `CC1(C)[C@@H]2CC[C@@]1(C)C(=O)C2`, the outcome was inactive.
`Nc1ccc(C(=O)O)cc1`: the call was inactive.
As for `CC(=O)OCC(COC(C)=O)OC(C)=O`, the outcome was inactive.
Turning to `Cc1ccccc1C(OCCN(C)C)c1ccccc1` (centres undefined), the call was inactive.
Still for that read-out and setting: with `C/C=C/c1ccc(OC)cc1` the entry was “inactive”; with `CC(C)[C@@H]1CC[C@@H](C)C[C@H]1O`, “inactive”.
For `CCCC(CCC)C(=O)O`, the molecule was classed as inactive.
Regarding `CCCCCCCCCCCCCCCC(=O)O`, the result was inactive.
With `CCCCC(CC)COC(=O)/C=C/c1ccc(OC)cc1` (centres undefined), the outcome was inactive.
Same read-out and setting: as for `NC(=O)c1ccccc1O`, the entry is “inactive”.
